# Calls of active or inactive are those of the source.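 The calls were made as follows: active = glucosylsphingosine level at or below 0.14 pmol/ug; inactive = the rest.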
# Test: Extended Characterization of Activators of N370S glucocerebrosidase as a Potential Chaperone Treatment of Gaucher Disease: Glucosylsphingosine in Macrophages
# Conditions: Gaucher patient macrophages, glucosylsphingosine LC-MS/MS; active compounds read low
# Excerpt: Glucocerebrosidase (GCase) catalyzes the hydrolysis of beta-glucocerebroside (GC) to glucose and ceramide in lysosomes. Mutations in the glucocerebrosidase gene result in Gaucher disease, an autosomal recessive lysosomal storage disorder. Many of the mutations encountered in patients with Gaucher disease are missense alterations that may cause misfolding, decreased stability and/or mistrafficking of this lysosomal protein. […] These inhibitors include iminosugar analogs and other inhibitors that were discovered as part of previous work. However, the enhancement of enzyme activity by the chaperone action of an enzyme inhibitor must be balanced against the direct inhibition of the enzyme. […] In this extended characterization of our probe, we have further characterized the activity of probes in relevant models of Gaucher disease. This assay attempts to quantitate glucosylsphingosine in patient-derived macrophages following compound incubation. NIH Chemical Genomics Center [NCGC] NIH Molecular Libraries Probe Production Centers Network [MLPCN] MLPCN Grant: MH086442 Assay Submitter (PI): Ellen Sidransky, NHGRI
# Glucosylsphingosine was measured by liquid chromatography-tandem mass spectrometry as previously described by Tropak et al. Chembiochem 2008, 9, 2650-2662.
row,Compound,glucosylsphingosine level
1,C#Cc1ccc(NC(=O)c2cnn3c(C)cc(C)nc23)cc1,0.135 pmol/µg (active)

# — PubChem BioAssay AID652098 (National Center for Advancing Translational Sciences (NCATS), 2013)
